Columns and labels:
Assay in all cases: PBM binding z-score (relative to random genomic background probes); higher = stronger binding; sequences stand for … in GC…GCGATTGACAGCGTAGAATGAAGG
[1] = system: RARb homodimer (NR concentration 270 nM)
Outline: (§1)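 Binding buffer was PBS pH 7.4 with 2% milk, 0.02% Triton X-100, 1 mM DTT, 0.2 mg/mL BSA and 0.4 mg/ml salmon testes DNA. In it, ligand-free nuclear receptor dimers were incubated 1 h on custom Agilent 4×180K protein-binding microarrays carrying double-stranded probes. Antibodies against each partner (one per run) detected binding, and z-scores were calculated against random background probes after regression normalization of scanned fluorescence.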

[2] = system: RARg:RXRa (NR concentration 270 nM, RXRa partner concentration 90 nM)
Outline: as §1

[3] = system: RARg homodimer (NR concentration 270 nM)
Outline: as §1

[4] = system: RXRa DBDmut IVT, anti-RXR (DBD mutation: RXRa K156A/R161A, NR concentration 90 nM)
Outline: as §1

[5] = system: RXRa homodimer (NR concentration 180 nM)
Outline: as §1

[6] = system: THRa:RXRa (NR concentration 90 nM, RXRa partner concentration 90 nM)
Outline: as §1

[7] = system: THRa homodimer (NR concentration 90 nM)
Outline: as §1

[8] = system: VDR homodimer (NR concentration 270 nM)
Outline: as §1

Sequence	PBM binding z-score [1]	PBM binding z-score [2]	PBM binding z-score [3]	PBM binding z-score [4]	PBM binding z-score [5]	PBM binding z-score [6]	PBM binding z-score [7]	PBM binding z-score [8]
CGTCCAAGGTCAATGCTAGGTCAGGGAAAGCATT	4.99	7.46	6.5	3.47	5.08	4.67	3.21	2.33
CGTCCAAGGTCAGAGAGGTCAGCGAATGCCGAGT	5.53	6.82	7.65	3.12	6.52	4.47	2.86	5.7
CCTATTAGTTGACCATGAGGGCAACCGAAGCTCG	2.22	1.32	1.16	0.831	0.812	2.11	1.79	1.43
CAACCTAGGTCAGGGCCAGTATAGGAGGAACGTT	2.7	3.49	4.18	0.0707	2.07	2.12	0.435	-0.128
TCATATACGTAAAGGTGAAAGTCGAACGATATGA	1.53	1.65	1.22	0.638	2.1	1.13	-0.853	-0.424
TCTAGATGGTCAAAGGTCACACACTCGAAATGCG	4.98	7.31	5.87	1.9	8.64	3.96	1.9	2.51
TCTTGTAGATCAATAGAGGTTAAGAGAGTGCGCT	1.02	0.864	0.443	0.589	1.46	2.56	-0.485	0.473
